A number with no mark means an inactive call. Results filed as inconclusive are left out. Calls of active or inactive are those of the source. Unless noted, calls follow the shape of the dose curve; as a rule, active = well fitted curve in the direction sought with a large enough effect in the repeat runs; inconclusive = weak or mixed curves; inactive = no such curve, though single readings can be large; an effect the other way counts as inactive or inconclusive.

Potency, outcome and activity change, positive = activation data for eight compounds are collected here from PubChem BioAssay (Tox21).

Test [1] is described as follows: qHTS assay to identify small molecule antagonists of the estrogen related receptor (ERR) signaling pathway from Tox21 library - cell viability counter screen (AID 1224834). Also: nearly all actives have a fitted effect of over 30% in size. In outline:
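ERR reporter cells, 2,000 per well, rested 6 h, then exposed to compound in DMSO for 17.5 hours at 37 C. Viability read as fluorescence after 30 min with CellTiter-Fluor.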

Test [2] addresses Luciferin 4-monooxygenase (Photinus pyralis) (UniProt P08659). As to the kind of experiment: qHTS assay to identify small molecule inhibitors of firefly luciferase (AID 1224835). Also: nearly all actives have a fitted effect of over 25% in size. Also: potency is read from the fitted curve at half-maximal effect. In a few lines: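 Inhibition of purified Photinus luciferase is measured by luminescence. Substrate levels (D-luciferin, ATP) sit at their KM values. Each compound is tested in a concentration series.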

The nature of test [3]: qHTS assay to identify small molecule agonists of the constitutive androstane receptor (CAR) signaling pathway - cell viability counter screen (AID 1224836). Also: nearly all actives have a fitted effect of over 45% in size. In outline: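 Double-stable HepG2 hepatoma cells (hCAR plus CYP2B6-2.2kb) are treated for 23 h at 37 C with test compounds in 15-point concentration series. PK11195 at 0.75 uM final is co-added. Cell viability is quantified by CellTiter-Fluor.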

Test [4] can be described thus: qHTS assay to identify small molecule antagonists of the constitutive androstane receptor (CAR) signaling pathway - cell viability counter screen (AID 1224837). Also: nearly all actives have a fitted effect of over 45% in size. In outline:
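HepG2 cells stably carrying hCAR and CYP2B6-2.2kb reporter, stimulated with 50 nM CITCO and compounds at 15 concentrations for 23 h at 37 C. Viability measured by CellTiter-Fluor fluorescence.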

Test [5] has as its target Nuclear receptor subfamily 1 group I member 3 (Homo sapiens) (UniProt Q14994). As to the kind of experiment: qHTS assay to identify small molecule antagonists of the constitutive androstane receptor (CAR) signaling pathway (AID 1224838). Also: nearly all actives have a fitted effect of over 40% in size. In outline: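 HepG2 cells stably carrying hCAR and a CYP2B6-2.2kb luciferase reporter, seeded 4 hrs before compound (15 concentrations). Stimulated with 50 nM CITCO for 24 hr at 37 C. ONE-Glo luminescence read after 30 min at room temperature.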
In general terms: Quantitative high-throughput screening tests each substance at several concentrations.

The target is the same in test [6]. Description: qHTS assay to identify small molecule agonists of the constitutive androstane receptor (CAR) signaling pathway (AID 1224839). Also: nearly all actives have a fitted effect of over 15% in size. Also: potency is read from the fitted curve at half-maximal effect. In a few lines:
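Readout: firefly luciferase luminescence via ONE-Glo. System: HepG2 double-stable for hCAR and CYP2B6-2.2kb. Conditions: 15-point compound titration, PK11195 at 0.75 uM final, 24 h incubation.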

Test [7] in a line: qHTS assay to identify small molecule antagonists of the estrogen related receptor signaling pathway with the pleiotropic PPARgamma coactivator (PGC) from Tox21 10K library - cell viability counter screen (AID 1224840; active = well fitted cell-killing curve with a large enough effect in the repeat runs, not every such curve was filed as active; also: nearly all actives have a fitted effect of over 40% in size). In outline:
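PGC/ERR cells (2,000/well) plated 6 h, then compound-treated for 17.5 h at 37 C. Viability measured by CellTiter-Fluor fluorescence after 30 min at 37 C, multiplexed with the pathway assay.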

Test [8] can be described thus: qHTS assay to identify small molecule antagonists of the estrogen related receptor signaling pathway with the pleiotropic PPARgamma coactivator (PGC) from Tox21 10K library (AID 1224841; call rule not given here; also: actives are mostly falling curves and most rising ones were filed inactive; nearly all actives have a fitted effect of over 50% in size). In a few lines: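 PGC/ERR cell line, 2,000 cells/well, pre-incubated 6 hours at 37 C, then exposed to compounds for 18 hours at 37 C; luciferase read with One-Glo luminescence after 30 min at room temperature.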

The nature of test [9]: qHTS assay to identify small molecule agonists of the estrogen related receptor signaling pathway with the pleiotropic PPARgamma coactivator (PGC) from Tox21 10K library (AID 1224842). Also: nearly all actives have a fitted effect of over 15% in size. In a few lines:
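Luminescence from One-Glo (30 min, room temperature) measured after PGC/ERR cells had 18 h at 37 C with pinned compound (23 nL in DMSO). Cells had been seeded at 2,000 per well and pre-incubated 6 h.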

Test [10] concerns the target Thyrotropin receptor (Homo sapiens) (UniProt P16473). As to the kind of experiment: qHTS assay to identify small molecule agonists of the thyroid stimulating hormone receptor (TSHR) signaling pathway (AID 1224843; calls by dose curve; also: nearly all actives have a fitted effect of over 45% in size). In outline:
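HEK293 cells stably bearing the thyrotropin receptor were plated at 800 cells/well and challenged with compound (30 min, RT). Accumulated cAMP was quantified via cAMP-d2 competing for cryptate-tagged antibody.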

A short description of test [11]: qHTS assay to identify small molecule agonists of the hypoxia (HIF-1) signaling pathway - cell viability counter screen (AID 1224844; calls by dose curve; also: nearly all actives have a fitted effect of over 50% in size). In outline:
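HRE-bla ME-180 cells, 2,000/well in 0.5% dialyzed FBS medium, treated 17 h at 37C with compounds. Viability read in the same wells as the bla reporter, by CellTiter-Glo luminescence after 30 min at room temperature.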

Test [12] can be described thus: qHTS assay to identify small molecule agonists of H2AX (AID 1224845; active = well fitted activation curve with a large enough effect in the signal ratio in the repeat runs, not every such curve was filed as active; the % refers to the signal ratio). In outline: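 Phospho-H2AX Ser139 measured by HTRF (ex 320 nm; em 665 and 620 nm) after 24 hr antibody incubation. Compounds, 15 concentrations, 0.76% DMSO, were applied to CHO-K1 cells for 3hr at 37C before lysis.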
Test [13] is described as follows: qHTS assay to identify small molecule agonists of the hypoxia (HIF-1) signaling pathway (AID 1224846; active = well fitted activation curve with a large enough effect in the signal ratio in the repeat runs, not every such curve was filed as active; the % refers to the signal ratio). In a few lines:
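HRE-bla ME-180 beta-lactamase reporter cells in medium with 0.5% dialyzed FBS, pre-incubated 5 h then exposed to compounds 17 h at 37C, 5% CO2; reporter induction read with CCF4-AM FRET substrate.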

A short description of test [14]: qHTS assay to identify small molecule agonists of H2AX - cell viability counter screen (AID 1224847; calls by dose curve;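 also: wild-type CHO-K1 cells; top concentration of the series differs between compounds; nearly all actives have a fitted effect of over 30% in size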). In outline: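 For this counter screen, overnight-attached CHO-K1 cells received test compounds (15 concentrations, 0.76% DMSO final); 3 hr later at 37C, CellTiter-Glo reagent was added and luminescence recorded after 30 min at room temperature.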
Test [15] in a line: qHTS assay to identify small molecule antagonists of the estrogen related receptor (ERR) signaling pathway from Tox21 library (AID 1224848). Also: nearly all actives have a fitted effect of over 50% in size. In outline:
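Reading was by luminescence 30 min after ONE-Glo addition. Before that, ERR cells at 2,000 per well had rested 6 h at 37 C/5% CO2 and then received pin-tooled compounds in DMSO for 18 h at 37 C.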

Test [16] is described as follows: qHTS assay to identify small molecule agonists of the estrogen related receptor (ERR) signaling pathway from Tox21 library (AID 1224849; calls by dose curve; also: nearly all actives have a fitted effect of over 15% in size). The settings on record: ERR reporter cell line, ONE-Glo luciferase, 18 h; at 92.4 µM (top of the series) unless noted. In outline:
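ERR reporter cells (NTP line) pre-incubated 6 hours at 37 C, then exposed to compounds for 18 hours at 37 C. ONE-Glo luciferase luminescence was read after 30 minutes at room temperature.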

The nature of test [17]: qHTS RealTime-Glo MT Cell Viability Assay in HEK293 cells - 32 hour (AID 1224868). Also: top concentration of the series differs between compounds; nearly all actives have a fitted effect of over 50% in size. In outline:
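Quantitative high-throughput screen of the Tox21 10K library in HEK293: cells and RealTime-Glo reagents plated together, compound added at 5 h, luminescence monitored through 40 h at 37 C.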

Test [18] is described as follows: qHTS RealTime-Glo MT Cell Viability Assay in HepG2 cells - 40 hour (AID 1224870). Also: nearly all actives have a fitted effect of over 50% in size. In a few lines:
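Real-time viability: cells seeded at 600 per well together with NanoLuc and cell-permeant prosubstrate, compounds added after 5 h incubation. Luminescence tracked at 0, 8, 16, 24, 32 and 40 h of exposure.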

Test [19] in a line: qHTS RealTime-Glo MT Cell Viability Assay in HepG2 cells - 24 hour (AID 1224867). Also: nearly all actives have a fitted effect of over 50% in size. In outline: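 Compound treatment began 5 h after plating HepG2 cells (600/well) with NanoLuc luciferase and prosubstrate. Plates stayed at 37 C for 40 h; luminescence was captured at six time points, 0 h through 40 h.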
Test [20] in a line: A CellTox Green Cytotoxicity Assay to monitor cytotoxicity in HEK293 cells - 0 hour (AID 1224869). Also: nearly all actives have a fitted effect of over 50% in size. In a few lines:
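HEK293 cells, 600/well, were preincubated 5 hours and then exposed to compounds at 37 C for up to 40 hours. A cell-impermeant cyanine dye staining dead-cell DNA was read by fluorescence at 0, 8, 16, 24, 32 and 40 h time points.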
% is scaled to controls: 0 for no effect and ±100 for the full control effect.

Chain of Thyrotropin receptor (Homo sapiens) (P16473 whole entry, looked up): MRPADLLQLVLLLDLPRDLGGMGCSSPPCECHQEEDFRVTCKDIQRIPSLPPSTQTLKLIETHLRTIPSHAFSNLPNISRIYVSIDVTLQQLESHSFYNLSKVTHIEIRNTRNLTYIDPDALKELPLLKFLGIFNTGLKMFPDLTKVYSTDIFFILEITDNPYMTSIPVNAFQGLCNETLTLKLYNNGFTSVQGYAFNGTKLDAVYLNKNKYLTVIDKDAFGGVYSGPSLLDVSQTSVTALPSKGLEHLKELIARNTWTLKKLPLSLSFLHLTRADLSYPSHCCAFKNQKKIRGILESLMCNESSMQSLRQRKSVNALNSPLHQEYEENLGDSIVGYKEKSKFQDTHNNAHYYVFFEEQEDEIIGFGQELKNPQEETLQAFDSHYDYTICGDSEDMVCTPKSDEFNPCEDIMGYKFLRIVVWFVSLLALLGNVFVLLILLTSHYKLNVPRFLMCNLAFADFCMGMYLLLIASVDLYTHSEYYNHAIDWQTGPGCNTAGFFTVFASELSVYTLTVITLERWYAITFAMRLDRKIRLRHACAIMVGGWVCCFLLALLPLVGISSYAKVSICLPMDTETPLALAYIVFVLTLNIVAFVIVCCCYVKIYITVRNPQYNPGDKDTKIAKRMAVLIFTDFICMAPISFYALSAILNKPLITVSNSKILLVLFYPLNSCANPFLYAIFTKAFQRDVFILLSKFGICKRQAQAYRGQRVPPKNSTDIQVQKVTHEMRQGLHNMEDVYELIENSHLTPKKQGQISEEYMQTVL
Chain of Nuclear receptor subfamily 1 group I member 3 (Homo sapiens) (Q14994 whole entry, looked up): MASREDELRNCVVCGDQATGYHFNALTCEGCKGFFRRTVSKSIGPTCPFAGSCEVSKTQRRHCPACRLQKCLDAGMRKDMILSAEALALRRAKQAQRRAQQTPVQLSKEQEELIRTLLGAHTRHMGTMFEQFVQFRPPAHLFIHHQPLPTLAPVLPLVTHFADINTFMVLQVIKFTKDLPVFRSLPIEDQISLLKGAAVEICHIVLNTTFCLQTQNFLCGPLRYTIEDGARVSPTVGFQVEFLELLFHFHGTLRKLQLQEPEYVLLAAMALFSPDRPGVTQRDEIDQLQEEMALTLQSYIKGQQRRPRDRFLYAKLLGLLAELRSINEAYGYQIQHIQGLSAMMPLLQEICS
Chain of Luciferin 4-monooxygenase (Photinus pyralis) (P08659 whole entry, looked up): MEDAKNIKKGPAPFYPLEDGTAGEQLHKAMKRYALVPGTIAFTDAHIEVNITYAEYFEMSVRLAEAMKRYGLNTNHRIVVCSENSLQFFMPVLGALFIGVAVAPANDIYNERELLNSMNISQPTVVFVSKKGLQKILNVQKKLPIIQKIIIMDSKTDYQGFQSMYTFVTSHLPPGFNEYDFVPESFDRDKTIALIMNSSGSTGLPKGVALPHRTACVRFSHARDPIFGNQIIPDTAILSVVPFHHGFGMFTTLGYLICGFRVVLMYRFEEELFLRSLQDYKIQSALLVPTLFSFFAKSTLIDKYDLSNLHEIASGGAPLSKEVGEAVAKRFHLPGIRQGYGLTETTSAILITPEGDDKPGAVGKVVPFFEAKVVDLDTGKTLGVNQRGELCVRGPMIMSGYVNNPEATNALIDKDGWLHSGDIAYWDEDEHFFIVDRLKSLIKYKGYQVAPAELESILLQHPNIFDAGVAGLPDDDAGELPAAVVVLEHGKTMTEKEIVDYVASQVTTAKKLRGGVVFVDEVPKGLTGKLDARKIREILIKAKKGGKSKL

With `CCCCCO`, the Potency entry in test [1], in [2], in [3], in [4], in [5] and in test [6] was “inactive” each time. Moreover, the Potency result in test [7], in [8], in test [9], in test [10], in test [11] and in test [12] was “inactive” in each case. Also, the Potency entry in [14], in [15], in test [17] and in test [18] was “inactive” in each case. In addition, the call in test [13] was inactive. Moreover, the activity change, positive = activation in test [16] is -0.565%.

With `Cc1ccc(S(=O)(=O)NC(=O)NC2CCCC2)cc1`, the Potency entry in [1], in test [2], in test [3], in test [4], in test [5] and in [6] was “inactive” each time. In addition, the Potency result in test [7], in test [10], in [11], in [12], in test [14] and in test [17] was “inactive” each time. For the same compound, the Potency result in [20] and in test [18] was “inactive” throughout. For the same compound, in test [19], the outcome was inactive.

For the compound `O=[N+]([O-])c1cccc(I)c1`, the Potency result in [1], in [2], in test [3], in test [4], in test [5] and in test [6] was “inactive” each time. Further, the Potency entry in test [7], in [10], in test [11], in [12], in test [14] and in test [17] was “inactive” throughout. In addition, the Potency result in [20] and in test [18] was “inactive” throughout. The result in test [13] and in test [19] was inactive.

With `O=C(Nc1ccc2c(c1)Cc1ccccc1-2)C(F)(F)F`, the Potency entry in [1], in [3], in test [4], in [5], in [7] and in [10] was “inactive” in each case. The Potency result in test [11], in test [12], in [14] and in test [18] was “inactive” throughout. Moreover, the Potency is 6.33 µM (active) in [2] and 27.3 µM (active) in test [6]. Moreover, the compound was called inactive in test [13] and in [19].

For `CC(C)=CCCC(C)C=O` (stereo not given), the Potency result in [1], in [2], in test [3], in test [4], in [5] and in [6] was “inactive” each time. Besides, the Potency result in test [7], in test [10], in [11], in [12], in [14] and in test [17] was “inactive” each time. In test [18], the Potency result is “inactive”. Moreover, the call in test [13] and in test [19] was inactive.

For `CCN(CC)CC(=O)OCC(=O)[C@@]1(O)CC[C@H]2[C@@H]3CCC4=CC(=O)CC[C@]4(C)[C@H]3[C@@H](O)C[C@@]21C`, the Potency entry in test [1], in test [2], in [3], in [4], in test [5] and in test [6] was “inactive” each time. For the same compound, the Potency entry in test [7], in test [10], in [11], in test [12], in [14] and in [17] was “inactive” throughout. For the same compound, the Potency result in [20] and in [18] was “inactive” each time. The call in test [19] was inactive.

With `CC[C@H](NC(C)C)[C@H](O)c1ccc(O)c2[nH]c(=O)ccc12`, the Potency entry in [1], in [2], in test [3], in [4], in test [5] and in test [6] was “inactive” each time. The Potency entry in [7], in test [8], in test [9], in test [11], in test [12] and in test [14] was “inactive” throughout. For the same compound, the Potency entry in test [15], in test [17] and in [20] was “inactive” in each case. Moreover, the activity change, positive = activation in [16] was 4.6% [at 42.5 µM].

`CCC(=O)O[C@]1(C(=O)COC)[C@@H](C)C[C@H]2[C@@H]3CCC4=CC(=O)C=C[C@]4(C)C3(F)[C@@H](O)C[C@@]21C` (stereo not given in full): the Potency entry in test [1], in test [2], in test [3], in test [4], in [5] and in test [6] was “inactive” each time. Moreover, the Potency entry in test [7], in [8], in test [9], in [10], in test [12] and in [14] was “inactive” in each case. In addition, the Potency entry in [15], in test [17] and in [18] was “inactive” in each case. Besides, the activity change, positive = activation in test [16] is -12.4% [at 42.5 µM].
